The record followed here is PubChem BioAssay (NCI).

About 83,000 compounds went through this panel and 20% of them were active in at least one assay; those are over-represented in the sample as a whole.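 The endpoint reported here, percent growth, reads 100 for growth as untreated, 0 for no net growth and -100 for all cells dead.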 Values without a mark were called inactive. The source made the active and inactive calls. Rule for the calls: active = growth percent below 10; inactive = the rest.

Among the test systems are BT-549 breast; MDA-MB-435 melanoma; SW-620 colon; MCF7 breast; HCT-116 colon; HCC-2998 colon; KM12 colon.
Test in all cases: NCI-60 one-dose screen, 48 h (100 = growth as untreated, 0 = no growth, -100 = all killed)
What all share (details): 10 µM unless noted

For the molecule `C[C@H]1[C@H]2C3=CC[C@@H]4[C@@]5(C)C/C(=C/c6ccncc6)C(=O)C(C)(C)[C@@H]5CC[C@@]4(C)[C@]3(C)CC[C@@]2(C(=O)N2CCN(C)CC2)CC[C@@H]1C`, the growth was 89.3% in the assay on BT-549 breast; 81.9% in the assay on MDA-MB-435 melanoma; 83.1% in the assay on SW-620 colon; 58.5% in the assay on MCF7 breast; 55.4% in the assay with HCT-116 colon; 82.9% in the assay on HCC-2998 colon. Besides, the growth with KM12 colon was 67.5%.
With `COc1ccc(Oc2nc(Nc3ccc(N4CCCCC4)nc3)ncc2NC(=O)c2cc(OC)cc(OC)c2)cc1`, the growth is 56.5% in the assay with BT-549 breast; -30.6% (active) in the assay with MDA-MB-435 melanoma; 30.6% in the assay with SW-620 colon; 9.76% (active) in the assay on MCF7 breast; 18.8% in the assay on HCT-116 colon; 65.8% with HCC-2998 colon. Further, in the assay with KM12 colon, the growth was 20.2%.
Take `COc1ccc(Nc2ncc(Br)c(NCCCNC(=O)C3CCC3)n2)cc1`: the growth in the assay on BT-549 breast was -33.9% (active); in the assay on MDA-MB-435 melanoma, 53.8%; in the assay on SW-620 colon, 29.1%; in the assay with MCF7 breast, 41.1%; in the assay with HCT-116 colon, 5.88% (active); in the assay on HCC-2998 colon, 42.4%. In addition, the growth in the assay with KM12 colon was 15.2%.
Take `CCN(CC)N=Nc1nn(C(=O)Nc2ccc(Cc3ccccc3)cc2)c2ccc(Cl)cc12`: the growth in the assay with BT-549 breast was 84.1%; in the assay with MDA-MB-435 melanoma, 43%; with SW-620 colon, 44.4%; in the assay with MCF7 breast, 40.4%; in the assay on HCT-116 colon, 44%; with HCC-2998 colon, 43.2%. For the same molecule, the growth with KM12 colon was 56.6%.
`C=C1C(=O)O[C@H]2[C@H]1CC/C(COC(=O)NCc1ccc(Cn3c(=O)sn(CCCCl)c3=O)cc1)=C\CC[C@@]1(C)O[C@@H]21`: the growth in the assay on BT-549 breast was 51.8%; in the assay with MDA-MB-435 melanoma, 26.8%; in the assay with SW-620 colon it was -51.9% (active); in the assay with MCF7 breast, 5.59% (active); in the assay with HCT-116 colon it was -63.6% (active); in the assay on HCC-2998 colon it was 91.4%. In the assay on KM12 colon, the growth was 77.7%.
For `O=S(=O)(Nc1ccsc1-c1nc(-c2ccccc2)no1)c1cc(Cl)cc(Cl)c1`, the growth in the assay on BT-549 breast is 99.5%; in the assay with MDA-MB-435 melanoma, 88.9%; in the assay on SW-620 colon, 95.8%; in the assay on MCF7 breast it was 92.4%; in the assay with HCT-116 colon, 89.9%; in the assay on HCC-2998 colon, 104%. Moreover, in the assay with KM12 colon, the growth is 93.2%.
`Cc1c(C(=O)O[C@H]2[C@@H]3[C@H](C)CC[C@H]3[C@]3(C)O[C@@]2(C2CCCCC2)C[C@H]3OC(=O)CO)ccc2ccccc12`: the growth in the assay on BT-549 breast is 33.4%; with MDA-MB-435 melanoma, 39%; in the assay with SW-620 colon, 18.7%; with MCF7 breast, 3.27% (active); in the assay on HCT-116 colon it was 3.42% (active); in the assay with HCC-2998 colon, 5.5% (active). In addition, the growth with KM12 colon is 27.9%.
Turning to `c1ccc2c(c1)ncn2-c1nc2ccccc2n2c1nc1ccccc12`, the growth in the assay on BT-549 breast was 91.6%; in the assay with MDA-MB-435 melanoma, 102%; in the assay with SW-620 colon, 78.4%; in the assay on MCF7 breast, 7.93% (active); in the assay on HCT-116 colon it was 67.2%; with HCC-2998 colon, 20.5%. In addition, the growth in the assay on KM12 colon was 47.7%.
In the case of `O=C(NCc1cccnc1)c1cc(-c2csc3c(=O)cc(N4CCOCC4)oc23)cc2c1OCCO2`, the growth was 54.3% in the assay with BT-549 breast; 32.9% in the assay on MDA-MB-435 melanoma; 46.9% in the assay with SW-620 colon; 8.29% (active) with MCF7 breast; 45.2% in the assay with HCT-116 colon; 41.8% in the assay with HCC-2998 colon. For the same molecule, in the assay on KM12 colon, the growth is 48.9%.
Turning to `CCn1nc(C#Cc2c(C)ccc3c(Nc4ccc(Cl)cc4)nccc23)c2c(N)ncnc21`, the growth with BT-549 breast is 10.5%; in the assay with MDA-MB-435 melanoma, -26.3% (active); with SW-620 colon, 25%; in the assay on MCF7 breast it was 6.61% (active); in the assay with HCT-116 colon, 6.73% (active); with HCC-2998 colon, 31.6%. Besides, the growth with KM12 colon is 14.2%.
Turning to `C=CC(=O)Nc1cccc(C)c1Nc1cc(-c2cccnc2Cc2c(C)c(OC)cc(OC)c2C)ncn1`, the growth in the assay with BT-549 breast is 5.86% (active); in the assay on MDA-MB-435 melanoma, 19.9%; in the assay with SW-620 colon, 24.8%; in the assay on MCF7 breast, 8.59% (active); in the assay with HCT-116 colon, 15.8%; with HCC-2998 colon, 71.1%. Further, the growth in the assay with KM12 colon was 17.6%.
`Cc1nc2ccc(C(=O)NCc3cc(C(=O)O)c(C)o3)cc2nc1C`: the growth was 96.1% in the assay on BT-549 breast; 96.2% with MDA-MB-435 melanoma; 99.3% in the assay with SW-620 colon; 101% with MCF7 breast; 95.5% in the assay on HCT-116 colon; 98% with HCC-2998 colon. Moreover, in the assay with KM12 colon, the growth is 92.3%.
In the case of `C=C(C)[C@@H]1CC[C@]2(CO)CC[C@]3(C)[C@H](CC[C@@H]4[C@@]5(C)C=C(C#N)C(=O)C(C)(C)[C@@H]5CC[C@]43C)[C@@H]12`, the growth is 29.3% with BT-549 breast; 17.8% in the assay with MDA-MB-435 melanoma; 5.54% (active) with SW-620 colon; 1.77% (active) with MCF7 breast; 10.5% with HCT-116 colon; 8.97% (active) with HCC-2998 colon. Also, the growth in the assay on KM12 colon was 6.43% (active).
As for `COc1cc(NC(=O)c2cccc(-c3cc(=O)c4c(OC)c(OC)c(OC)cc4o3)c2)cc(OC)c1OC`, the growth is 6.36% (active) in the assay with MDA-MB-435 melanoma; 67% in the assay with SW-620 colon; 48.6% in the assay on HCT-116 colon; 74.1% with HCC-2998 colon; 45.8% in the assay on KM12 colon.
In the case of `C=C1C(=O)O[C@H]2[C@H]1CC/C(Cn1cc(CNCCc3c[nH]c4ccccc34)nn1)=C\CC[C@@]1(C)O[C@@H]21`, the growth with BT-549 breast was 90.6%; with MDA-MB-435 melanoma, 97%; with SW-620 colon, 46.1%; in the assay on HCT-116 colon, 64.8%; in the assay with HCC-2998 colon, 97.1%; in the assay with KM12 colon, 98%.
As to `CO[C@H]1/C=C/O[C@@]2(C)Oc3c(C)c(O)c4c(c3C2=O)C(=O)C(/C=N/N(c2ccccc2)c2ccccc2)=C(NC(=O)/C(C)=C\C=C\[C@H](C)[C@H](O)[C@@H](C)[C@@H](O)[C@@H](C)[C@H](OC(C)=O)[C@@H]1C)C4=O`, the growth is -17.4% (active) with MDA-MB-435 melanoma; 2.36% (active) in the assay on SW-620 colon; 0.555% (active) in the assay with HCT-116 colon; -70.4% (active) in the assay on HCC-2998 colon; -23.9% (active) in the assay on KM12 colon.
